Source: PubChem
Shown are actives, neighbours in structure and some others; about 19% of the full set was active somewhere.
DT40 TDP1 CPT – qHTS for Inhibitors of human tyrosyl-DNA phosphodiesterase 1 (TDP1): qHTS in cells in presence of CPT. chicken DT40 Tdp1-/-;hTDP1 cells + 20 nM CPT, ATP luminescence, 48 h. Potency, µM (highest dose often 46.2 µM), inactives show at the top dose activity change, negative = growth inhibition, usual class: inhibitors. 420,000 compounds, 12% hits. AID 686979, 2013; also: potency is read from the fitted curve at half-maximal effect; nearly all actives have a fitted effect of over 55% in size
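Chicken DT40 Tdp1-/- cells complemented with human TDP1, 400 cells/well, exposed to compounds plus 20 nM camptothecin for at least 48 h at 37 C; viability read as ATP content by CellTiter-Glo luminescence.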
DT40 TDP1 no CPT – qHTS for Inhibitors of human tyrosyl-DNA phosphodiesterase 1 (TDP1): qHTS in cells in absence of CPT. 420,000 compounds, 15% hits. DT40 Tdp1-/- hTDP1 cells, no CPT, ATP luminescence, 48 h. Potency, µM (top dose mostly 46.2 µM), for the others: top-dose activity change, negative = growth inhibition, usual class: inhibitors; also: potency is read from the fitted curve at half-maximal effect; nearly all actives have a fitted effect of over 55% in size
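A cellular qHTS used chicken DT40 cells lacking endogenous Tdp1 but carrying stably transfected human TDP1. Compounds were applied without camptothecin, and cell growth kinetics were judged by ATP-dependent luminescence after ≥48 hr.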
HT1080 IDH1KD tx – qHTS for induction of synthetic lethality in tumor cells producing 2HG: qHTS for the HT-1080-IDH1KD cell line | HT-1080 IDH1 knockdown viability, ATP luminescence, 48 h | 360,000 compounds, 2% hits | Potency, µM (series often up to 46.1 µM), for the others: at the highest dose activity, negative = toxicity, actives largely listed as cytotoxic | AID 686971, 2013;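 also: potency is read from the fitted curve at half-maximal effect; 0% = DMSO wells and -100% = cell-free medium wells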
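After a 2 h attachment period, IDH1KD HT-1080 cells took pin-transferred compound for 48 h at 37 °C; ATP-based luminescence after 10 min room-temperature reagent incubation reported viability.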
IL-1B inflam inh – qHTS for Inhibitors of Inflammasome Signaling: IL-1-beta AlphaLISA Primary Screen | THP-1 LPS/ATP IL-1B secretion, AlphaLISA, 16 h; stronger effect = lower value | activity change, % at 57.5 µM | 360,000 compounds, 4.7% hits; in the data active = activity change below about -50%; inconclusive = mostly about -30% to -49%
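THP-1 cells pretreated 1 hr with compounds (up to 57.5 uM final), then stimulated with LPS (250 ng/mL final) plus ATP (1.25 mM final); secreted IL-1B measured by AlphaLISA after 16 hr, decreased signal indicating inhibition.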
uPA generation – qHTS for Inhibitors of Cell Surface uPA Generation; 330,000 compounds, 0.31% hits; AID 540303, 2011; Potency, µM (doses to about 38.3 µM), without a hit: at the highest dose activity change, negative = inhibition, usual class: inhibitors; cell surface uPA generation assay, qHTS; active = well fitted inhibition curve with a large enough effect; inconclusive = small, poorly fitted or top-dose-only effect; inactive = no such curve, though single readings can be large or run the other way; tested in mouse RAW 264.7 cells; also: potency is read from the fitted curve at half-maximal effect; nearly all actives have a fitted effect of over 55% in size
HT1080-NT tox – qHTS for induction of synthetic lethality in tumor cells producing 2HG: qHTS for the HT-1080-NT fibrosarcoma cell line; 360,000 compounds, 1.6% hits; Potency, µM (doses to about 46.1 µM), for the others: top-dose activity, negative = less viability, actives largely listed as cytotoxic; HT-1080-NT fibrosarcoma viability, CellTiter-Glo ATP luminescence, 48 h;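 also: NT is the 2HG producing partner of a matched IDH1 knockdown line; potency is read from the fitted curve at half-maximal effect; 0% = DMSO-treated cells and -100% = media-only wells without cells; nearly all actives have a fitted effect of over 55% in size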
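Fibrosarcoma NT cells, 750 per well in 5% FBS RPMI, were exposed to compound for 48 hours. Viability: CellTiter-Glo luminescence.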
* hit, by the source's call; ? = inconclusive; · = no result given; ! = a repeat was not active; [ ] = another dose, or the depositor's remark. Unless noted, calls follow the shape of the dose curve; as a rule, active = well fitted curve in the direction sought with a large enough effect; inconclusive = small, poorly fitted or top-dose-only effect, or another doubt; inactive = no such curve, though single readings can be large; an effect the other way counts as inactive or inconclusive. Unless noted, % is scaled to controls: 0 for no effect and ±100 for the full control effect.

SMILES | DT40 TDP1 CPT | DT40 TDP1 no CPT | HT1080 IDH1KD tx | IL-1B inflam inh | uPA generation | HT1080-NT tox
CCOc1ccccc1NC(=O)Cn1c(=O)n(-c2ccc(Cl)cc2)c(=O)c2oc3ccccc3c21 | -15% | -13% | · | · | · | ·
CCOc1ccccc1N(CC(=O)NCC1CCCO1)C(=O)CCC(=O)Nc1nccs1 (stereo not given) | 3% | -3% | 0% | 18 | 2% | 9%
O=[N+]([O-])c1c(C(Cl)Cl)nn(-c2ccccc2)c1N1CCOCC1 | ? | -27% | -9% | -81* | -4% | -12%
COc1ccc(-c2c(C(=O)c3ccccc3)[nH]c(N)c2C(=O)NCc2ccccc2)cc1OC | ? | ? | 7% | -5 | · | 4%
CC1=C(C(=O)c2ccccc2)C(c2ccc(OC(F)F)cc2)NC(=S)N1 (stereo not given) | ? | ? | 15µM* | ? | -8% | ?
O=C(Nc1ccc2ncccc2c1)Nc1ccc2ncccc2c1 | 21µM* | 8.2µM* | 9% | · | 7% | 6%
COc1ccc(-c2c(-c3ccc4c(c3)OCO4)noc2C)cn1 | ? | 11µM*! | -11% | -3 | ? | -9%
Cn1cc(CNCc2ccccc2OCC(O)CN2CCc3ccccc3C2)cn1 (stereo not given) | -11% | -20% | -6% | ? | -10% | -9%
CCOC(=O)CN[C@H]1CCC2C3CC=C4C[C@@H](O)CC[C@]4(C)C3CC[C@@]21C (stereo not given in full) | ? | ? | 12% | -5 | -2% | 8%
COc1ccc(NC(=O)c2ccc(-c3ccc(-c4noc(C)n4)cc3C)cc2)cc1N1CCN(C)CC1 | 2.6µM* | 2.1µM* | 23µM* | -12 | ? | 8.2µM*
O=C1CCN(Cc2ccccc2)CCN1[C@H](COc1ccccc1)Cc1ccccc1 | 21µM* | 21µM* | -18% | ? | 3% | ?
COc1ccc(/C=C/C(=O)OCC(=O)Nc2cc(C(F)(F)F)ccc2Cl)cc1 | ? | 12µM* | 3% | -3 | 7% | 13%
O=C(NC(O)C(=O)c1ccccc1)c1ccccn1 (stereo not given) | 23µM* | ? | 4% | 4 | -6% | -6%
Cc1cccc(C)c1NC(=O)C(=O)NCC(c1cccnc1)N1CCc2ccccc21 (stereo not given) | 15µM* | 13µM* | · | · | · | ·
Cc1ccc(C)n1C1CCS(=O)(=O)C1 (stereo not given) | ? | ? | -15% | -16 | -11% | -20%
CCC(=O)N1c2ccc(S(=O)(=O)N(CCO)Cc3ccccc3)cc2CC1C (stereo not given) | ? | -20% | -3% | 20 | 2% | -10%
O=C(Nc1cccc(C(F)(F)F)c1)c1cc2c(s1)-c1ccccc1OC2 | 20% | -20% | -1% | -13 | -4% | ?
Cn1c(NCc2ccco2)nc2c1c(=O)n(Cc1ccc(Br)cc1)c(=O)n2C | ? | ? | -24% | -11 | 4% | -23%
CCOC(=O)c1c2c(n(Cc3ccccc3)c1C)C(=O)C(=O)c1ccccc1-2 | 0.58µM* | 1.2µM* | ? | -100* | -11% | 23µM*
Cc1cccn2cc(-c3c[nH]c4ccccc34)nc12 | -19% | -3% | -11% | 8 | -25% | 10%
COCCOC(=O)c1c(C)nc(SCC(=O)Nc2cccc3ccccc23)c(C#N)c1-c1ccco1 | ? | 29µM* | 0% | 122 | -4% | -12%
COc1ccc(NCc2cccn2-c2nnc(N3CCOCC3)s2)cc1OC | -20% | ? | · | · | · | ·
CN(C)c1ccc(Cl)cc1N | 5% | 3% | 17% | 8 | 3% | 9%
Cc1ccc(F)c(S(=O)(=O)NC(=O)C2(C)CCN2C(=O)C2(c3ccc(Cl)cc3)CC2)c1 (stereo not given) | -10% | -4% | 1% | 0 | · | -4%
Cc1ccc(-c2nnc(N3CCN(C(=O)CN4CCOCC4)CC3)c3ccccc23)cc1 | -27% | 16µM* | 2% | -22 | · | 6%
SMILES | DT40 TDP1 CPT | DT40 TDP1 no CPT | HT1080 IDH1KD tx | IL-1B inflam inh | uPA generation | HT1080-NT tox
COc1ccc(-n2nc3c(N4CCC(C(=O)NCc5ccccc5C)CC4)nnc(C)c3c2C)cc1 | 18µM* | 7.3µM* | 16µM* | -95* | -11% | 15µM*
Cc1ccc(NC2=CC(=O)C(=O)c3ccccc32)c(C)c1 | 4.6µM* | 18µM* | 1% | -8 | -6% | 6%
Cc1ccc(/C=C/C(=O)NCC2COc3ccccc3O2)o1 (stereo not given) | 16µM* | 16µM* | -4% | -53* | -4% | -1%
CCOC(=O)N1CCN(c2ccc(S(=O)(=O)N3CCC(C)CC3)cc2[N+](=O)[O-])CC1 | 21µM* | 13µM* | ? | 20 | -16% | -4%
COc1ccc2nc(SC(C(=O)c3ccccc3)c3ccccc3)nc(C)c2c1 (stereo not given) | 23µM* | ? | 11% | 9 | -3% | 1%
COc1cc(OC)c(NC(=O)c2ccoc2C)cc1Cl | 15µM* | ? | ? | 24 | · | 1%
Fc1ccc(-c2nc3c4ccccc4ccn3c2Cc2ccsc2)cc1 | 15µM* | 15µM* | -18% | 23 | · | -11%
COc1ccccc1N1CCN(c2nc(CNC(=O)c3cc(C)oc3C)nc3ccccc23)CC1 | -20%[9.04 µM] | ? | · | · | · | ·
